Laboratory results reported in PubChem BioAssay.
Activity calls are given as the source filed them.

Columns and labels:
[1] = binders of probe aFSTL3 on microarray, primary screen, stem cell growth factor project, biochemical, small-molecule microarray, fluorescence 635/667 (AID 1064); settings: higher = more signal;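 also: measures binding of the biotinylated anti-FSTL3 antibody to printed compounds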
[2] = binders from COS7 lysate, DM2A8 probe, primary screen, torsin A project, cell lysate, small-molecule microarray, fluorescence 635/667 (AID 1065); settings: higher = more signal, COS7 lysate expressing mutant human TOR1A
[3] = binders of probe aFGF2 on microarray, primary screen, stem cell growth factor project, biochemical, small-molecule microarray, fluorescence 635/667 (AID 1067); settings: higher = more signal;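 also: measures binding of biotinylated aFGF2 protein to printed compounds on slides; z-score merges feature fluorescence and signal-to-noise across triplicate slides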
[4] = binders of probe aFGF10 on microarray, primary screen, stem cell growth factor project, biochemical, small-molecule microarray, fluorescence 635/667 (AID 1071); settings: higher = more signal;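 also: score merges 667 nm spot intensity and signal to noise from triplicate slides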
[5] = molecular target: Neurogenic locus notch homolog protein 2 (Homo sapiens) (UniProt Q04721); experiment: Notch2 binders on small-molecule microarrays, primary screen, biochemical, small-molecule microarray, 635 nm fluorescence, stem cell growth factors (AID 1073); settings: Notch2 binding, higher = more signal
[6] = molecular target: Pro-neuregulin-1, membrane-bound isoform (Homo sapiens) (UniProt Q02297); experiment: NRG1 binders on small-molecule microarrays, primary screen, psychiatric disease protein project, biochemical, small-molecule microarray, fluorescence 635/667 (AID 1075); settings: NRG1 binding, 635 nm fluorescence, higher = more signal;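 also: score combines 667 nm spot fluorescence with signal to noise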
Pro-neuregulin-1, membrane-bound isoform (Homo sapiens), sequence (Q02297 whole entry, looked up, the tested form may be a part, canonical isoform): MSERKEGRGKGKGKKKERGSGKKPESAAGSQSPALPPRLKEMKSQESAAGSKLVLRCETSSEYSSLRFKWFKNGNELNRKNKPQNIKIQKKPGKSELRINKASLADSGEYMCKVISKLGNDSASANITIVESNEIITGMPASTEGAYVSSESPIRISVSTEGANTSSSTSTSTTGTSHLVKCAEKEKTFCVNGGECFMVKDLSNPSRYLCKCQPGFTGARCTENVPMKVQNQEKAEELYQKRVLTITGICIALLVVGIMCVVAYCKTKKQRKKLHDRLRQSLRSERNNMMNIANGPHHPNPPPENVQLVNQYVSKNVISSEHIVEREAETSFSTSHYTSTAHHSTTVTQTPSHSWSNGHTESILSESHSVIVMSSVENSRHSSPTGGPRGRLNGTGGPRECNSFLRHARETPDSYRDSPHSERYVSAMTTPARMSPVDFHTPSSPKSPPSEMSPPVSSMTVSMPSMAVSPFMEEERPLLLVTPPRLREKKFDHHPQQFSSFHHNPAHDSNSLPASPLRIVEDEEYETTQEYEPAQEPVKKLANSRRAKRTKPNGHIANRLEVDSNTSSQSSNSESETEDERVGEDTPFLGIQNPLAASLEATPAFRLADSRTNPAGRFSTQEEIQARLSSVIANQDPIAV

[7] = tested on: Neuregulin-1 EGF-like domain; experiment: binders of neuregulin-1 EGF-like domain, primary screen, biochemical, small-molecule microarray, 635 nm fluorescence (AID 1081); settings: small-molecule microarray binding, higher = more signal;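 also: binding of the protein to compounds printed on small-molecule microarray slides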
[8] = FRG1 promoter luciferase signal modulators, primary screen, FRG1 inhibition for FSHD, cell-based, C2C12 myotubes, firefly/Renilla luciferase, luminescence (AID 1084); settings: higher = more signal, called active from +8 up or from −8 down
[9] = binders of probe aFST on microarray, primary screen, stem cell growth factor project, biochemical, small-molecule microarray, fluorescence 635/667 (AID 1086); settings: higher = more signal;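 also: score merges 667 nm fluorescence with signal-to-noise of each printed compound spot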
[10] = binders of probe aHhip on microarray, primary screen, stem cell growth factor project, biochemical, small-molecule microarray, fluorescence 635/667 (AID 1087); settings: higher = more signal;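 also: score merges spot fluorescence at 667nm with spot signal to noise ratio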
[11] = tested on: PRMT1 (protein arginine N-methyltransferase 1); experiment: PRMT1 binders on small-molecule microarrays, primary screen, biochemical, small-molecule microarray, 635 nm fluorescence (AID 1088); settings: small-molecule microarray binding, higher = more signal;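 also: binding of Prmt1 protein to compounds spotted on small-molecule microarray slides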
[12] = yeast growth modulation, basal conditions, primary screen, YJM789 clinical isolate, OD600, 24 h (AID 1089);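 also: growth of clinical yeast isolate S. cerevisiae YJM 789 seeded 1000 cells per well; test concentration not given here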; settings: S. cerevisiae YJM789 growth, higher = more signal, called active from +8 up or from −8 down
[13] = fission yeast growth modulation, primary screen, strain 972, OD600, 24 h, no modulator (AID 1090);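 also: basal condition with compound alone and no growth modifier present; test concentration not given here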; settings: S. pombe 972 growth, higher = more signal, called active from +8 up or from −8 down
[14] = S. cerevisiae growth modulation with rapamycin, primary screen, strain BY4716, OD600, 96 h (AID 1091); settings: higher = more signal, called active from +8 up or from −8 down; also: test concentration not given here
[15] = molecular target: Torsin-1A-interacting protein 2 (Homo sapiens) (UniProt Q8NFQ8); experiment: LULL1 binders on small-molecule microarray, primary screen, cell lysate, human LULL1 lysate, 635/667 nm fluorescence (AID 1092); settings: hLULL1 lysate binding, 635 nm fluorescence, higher = more signal;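 also: probe is lysate of COS7 cells overexpressing human LULL1; score merges per-feature 667 nm fluorescence with signal-to-noise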
Torsin-1A-interacting protein 2 (Homo sapiens), sequence (Q8NFQ8 whole entry, looked up): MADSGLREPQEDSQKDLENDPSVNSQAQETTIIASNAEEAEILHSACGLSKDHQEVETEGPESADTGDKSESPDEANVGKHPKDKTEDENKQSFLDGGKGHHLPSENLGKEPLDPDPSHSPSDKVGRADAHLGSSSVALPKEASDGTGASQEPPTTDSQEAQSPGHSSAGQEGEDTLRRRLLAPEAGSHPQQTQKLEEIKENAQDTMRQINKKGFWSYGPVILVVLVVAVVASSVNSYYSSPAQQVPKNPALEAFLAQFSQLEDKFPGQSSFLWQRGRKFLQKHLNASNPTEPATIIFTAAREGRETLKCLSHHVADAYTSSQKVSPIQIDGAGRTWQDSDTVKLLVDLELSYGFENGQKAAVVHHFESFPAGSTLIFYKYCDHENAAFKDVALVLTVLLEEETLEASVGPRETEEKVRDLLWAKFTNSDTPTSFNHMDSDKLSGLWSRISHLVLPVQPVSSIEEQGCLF

[16] = E. coli growth modulation, two-sided OD650, primary screen, E. coli filamentation project, strain DRC41, 24 h (AID 1093); settings: OD650, 24 h, higher = more signal, called active from +8 up or from −8 down;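 also: MC1000 strain lacking acrAB efflux and sulA so SOS filamentation is blocked; test concentration not given here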
[17] = small-molecule microarray binders of probe aLefty2, primary screen, biochemical, biotinylated probe, 635/667 nm fluorescence (AID 1094); settings: higher = more signal;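 also: score merges spot fluorescence near 667 nm with spot signal-to-noise ratio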
[18] = tested on: Noggin (protein binding on small-molecule microarray); experiment: Noggin binders on small-molecule microarray, primary screen, biochemical, 635/667 nm fluorescence (AID 1095); settings: 635 nm fluorescence, higher = more signal;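 also: score merges 667 nm feature fluorescence with signal to noise over triplicate slides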
[19] = molecular target: Neurogenic locus notch homolog protein 3 (Homo sapiens) (UniProt Q9UM47); experiment: NOTCH3 binders on small-molecule microarray, primary screen, biochemical, 635/667 nm fluorescence (AID 1096); settings: NOTCH3 binding, 635 nm fluorescence, higher = more signal
Neurogenic locus notch homolog protein 3 (Homo sapiens), sequence (Q9UM47 whole entry, looked up): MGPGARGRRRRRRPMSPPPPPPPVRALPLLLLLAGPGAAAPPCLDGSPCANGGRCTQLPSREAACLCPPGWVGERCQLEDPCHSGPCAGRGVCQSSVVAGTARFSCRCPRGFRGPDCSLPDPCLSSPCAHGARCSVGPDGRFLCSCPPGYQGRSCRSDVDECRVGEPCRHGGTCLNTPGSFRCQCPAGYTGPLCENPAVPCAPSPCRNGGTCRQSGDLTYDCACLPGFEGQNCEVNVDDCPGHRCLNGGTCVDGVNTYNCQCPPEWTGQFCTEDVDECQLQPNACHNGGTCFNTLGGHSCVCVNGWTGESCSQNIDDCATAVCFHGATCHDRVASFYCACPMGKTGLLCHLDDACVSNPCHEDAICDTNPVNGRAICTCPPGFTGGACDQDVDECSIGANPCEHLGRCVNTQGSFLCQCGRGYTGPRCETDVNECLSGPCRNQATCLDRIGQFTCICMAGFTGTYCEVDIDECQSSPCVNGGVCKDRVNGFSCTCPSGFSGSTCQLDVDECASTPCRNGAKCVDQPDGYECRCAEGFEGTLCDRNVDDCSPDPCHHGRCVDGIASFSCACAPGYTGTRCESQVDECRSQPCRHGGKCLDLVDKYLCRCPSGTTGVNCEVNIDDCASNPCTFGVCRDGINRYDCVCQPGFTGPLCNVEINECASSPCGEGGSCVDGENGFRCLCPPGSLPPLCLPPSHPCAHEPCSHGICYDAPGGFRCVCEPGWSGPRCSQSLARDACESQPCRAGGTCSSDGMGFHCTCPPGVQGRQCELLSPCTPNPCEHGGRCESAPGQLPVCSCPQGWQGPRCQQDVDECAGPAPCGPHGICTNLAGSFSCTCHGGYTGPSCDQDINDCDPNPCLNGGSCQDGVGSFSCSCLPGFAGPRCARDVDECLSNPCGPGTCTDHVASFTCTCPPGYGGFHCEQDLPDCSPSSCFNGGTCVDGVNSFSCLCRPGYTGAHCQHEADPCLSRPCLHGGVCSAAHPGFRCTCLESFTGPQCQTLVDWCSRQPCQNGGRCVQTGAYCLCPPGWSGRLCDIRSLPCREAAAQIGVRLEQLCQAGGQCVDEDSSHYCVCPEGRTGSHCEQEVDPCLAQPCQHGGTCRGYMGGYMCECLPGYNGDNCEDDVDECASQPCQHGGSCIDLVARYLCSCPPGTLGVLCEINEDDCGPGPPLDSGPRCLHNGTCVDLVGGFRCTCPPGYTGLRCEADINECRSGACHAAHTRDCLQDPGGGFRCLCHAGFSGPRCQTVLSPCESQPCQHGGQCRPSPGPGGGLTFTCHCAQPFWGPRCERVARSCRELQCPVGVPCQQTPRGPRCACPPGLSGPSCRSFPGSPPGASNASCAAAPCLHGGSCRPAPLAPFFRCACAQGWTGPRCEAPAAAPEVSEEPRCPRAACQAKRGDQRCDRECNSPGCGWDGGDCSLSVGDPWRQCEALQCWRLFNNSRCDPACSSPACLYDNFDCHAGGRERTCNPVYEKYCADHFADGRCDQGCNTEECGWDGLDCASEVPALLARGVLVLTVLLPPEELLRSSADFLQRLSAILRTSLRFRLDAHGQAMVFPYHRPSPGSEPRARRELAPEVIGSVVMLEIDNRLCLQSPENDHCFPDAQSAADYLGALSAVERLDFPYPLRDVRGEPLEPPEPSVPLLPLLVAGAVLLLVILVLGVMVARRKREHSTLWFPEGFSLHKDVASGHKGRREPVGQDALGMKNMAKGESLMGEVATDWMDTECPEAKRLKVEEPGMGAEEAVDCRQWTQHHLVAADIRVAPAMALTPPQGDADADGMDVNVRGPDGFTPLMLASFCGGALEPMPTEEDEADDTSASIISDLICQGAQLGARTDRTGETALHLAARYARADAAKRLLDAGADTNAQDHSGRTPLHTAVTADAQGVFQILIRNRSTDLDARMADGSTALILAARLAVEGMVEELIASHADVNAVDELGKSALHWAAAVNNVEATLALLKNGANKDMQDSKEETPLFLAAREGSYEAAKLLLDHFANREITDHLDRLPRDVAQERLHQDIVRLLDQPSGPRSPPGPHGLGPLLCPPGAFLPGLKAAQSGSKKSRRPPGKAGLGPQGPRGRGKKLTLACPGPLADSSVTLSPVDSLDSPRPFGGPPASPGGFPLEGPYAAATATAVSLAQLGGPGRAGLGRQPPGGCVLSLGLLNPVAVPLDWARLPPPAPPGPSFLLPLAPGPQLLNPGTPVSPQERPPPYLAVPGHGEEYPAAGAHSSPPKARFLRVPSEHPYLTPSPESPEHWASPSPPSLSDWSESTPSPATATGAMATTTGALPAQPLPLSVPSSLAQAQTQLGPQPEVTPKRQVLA

[20] = small-molecule microarray binders of probe aEGFR, primary screen, biochemical, biotinylated probe, 635/667 nm fluorescence (AID 1097); settings: higher = more signal;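 also: probe is a biotinylated anti-EGFR antibody binding compounds printed on slides; score combines fluorescence near 667 nm and signal to noise of each spot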

O=C(NN=C1C[C@@H](O)[C@@H](O)[C@@H]2[C@@H]3C(=O)N(Cc4ccccc4)C(=O)[C@@H]3CC[C@H]12)OCc1ccccc1
composite z-score [1]: -0.286 | composite z-score [2]: 0.897 | composite z-score [3]: -0.0996 | composite z-score [4]: 0.378 | composite z-score [5]: 0.226 | composite z-score [6]: -0.153 | composite z-score [7]: -0.15 | z-score [8]: 0.157 (inactive) | composite z-score [9]: 0.122 | composite z-score [10]: 0.0373 | composite z-score [11]: -0.38 | z-score [12]: -0.79 (inactive) | z-score [13]: -0.815 (inactive) | z-score [14]: -1.27 (inactive) | composite z-score [15]: -0.845 | z-score [16]: 0.399 (inactive) | composite z-score [17]: -0.269 | composite z-score [18]: 0.382 | composite z-score [19]: 0.577 | composite z-score [20]: -0.0796

O=C(NN=C1C[C@@H](O)[C@@H](O)[C@@H]2[C@@H]3C(=O)N(Cc4ccc5c(c4)OCO5)C(=O)[C@@H]3CC[C@@H]12)OCc1ccccc1
composite z-score [1]: 0.595 | composite z-score [2]: -0.183 | composite z-score [3]: -0.0467 | composite z-score [4]: 0.107 | composite z-score [5]: 0.133 | composite z-score [6]: 0.022 | composite z-score [7]: -0.17 | z-score [8]: 1.78 (inactive) | composite z-score [9]: 0.312 | composite z-score [10]: -0.134 | composite z-score [11]: -0.0443 | z-score [12]: 0.186 (inactive) | z-score [13]: -0.475 (inactive) | z-score [14]: -0.4 (inactive) | composite z-score [15]: 0.418 | z-score [16]: 0.885 (inactive) | composite z-score [17]: 0.0026 | composite z-score [18]: -0.0248 | composite z-score [19]: -0.142 | composite z-score [20]: -0.0433

C[C@@H]1C=CCC(=O)OC[C@H](C)C(=O)N[C@@H](Cc2ccccc2)C(=O)OC1
composite z-score [1]: -0.553 | composite z-score [2]: 1.31 | composite z-score [3]: -0.245 | composite z-score [4]: 0.294 | composite z-score [5]: 0.443 | composite z-score [6]: -0.302 | composite z-score [7]: 0.422 | z-score [8]: -0.514 (inactive) | composite z-score [9]: 0.0347 | composite z-score [10]: 0.605 | composite z-score [11]: -0.431 | z-score [12]: 0.214 (inactive) | z-score [13]: -1.06 (inactive) | z-score [14]: -0.0603 (inactive) | composite z-score [15]: 0.146 | z-score [16]: -0.234 (inactive) | composite z-score [17]: -0.192 | composite z-score [18]: 0.79 | composite z-score [19]: -0.019 | composite z-score [20]: -0.0513

CC(C)=NO[C@@H](C)c1cn([C@H](CO)Cc2ccccc2)nn1
composite z-score [1]: -0.0953 | composite z-score [2]: 0.463 | composite z-score [3]: 0.153 | composite z-score [4]: 0.423 | composite z-score [5]: 0.579 | composite z-score [6]: 0.763 | composite z-score [7]: 0.442 | z-score [8]: -0.88 (inactive) | composite z-score [9]: 0.907 | composite z-score [10]: 0.132 | composite z-score [11]: 0.99 | z-score [12]: -1.93 (inactive) | z-score [13]: -2.29 (inactive) | z-score [14]: -0.735 (inactive) | composite z-score [15]: 1.03 | z-score [16]: -0.409 (inactive) | composite z-score [17]: -0.127 | composite z-score [18]: 0.946 | composite z-score [19]: 0.331 | composite z-score [20]: 0.255

CCOC(=O)[C@H](Cc1ccccc1)NC(=O)CCC1CC(OC(=O)NCc2cccc3ccccc23)CC2(CCCC(COC(=O)NCCc3ccccc3OC)O2)O1 (stereo not given in full)
composite z-score [1]: -0.568 | composite z-score [2]: 0.0631 | composite z-score [3]: -0.0538 | composite z-score [4]: 0.586 | composite z-score [5]: 0.967 | composite z-score [6]: 0.341 | composite z-score [7]: 1.02 | z-score [8]: 1.37 (inactive) | composite z-score [9]: 0.327 | composite z-score [10]: 0.0623 | composite z-score [11]: 1.4 | z-score [12]: 0.105 (inactive) | z-score [13]: 0.503 (inactive) | z-score [14]: 0.296 (inactive) | composite z-score [15]: 1.95 | z-score [16]: -0.164 (inactive) | composite z-score [17]: 0.0108 | composite z-score [18]: 0.591 | composite z-score [19]: 0.819 | composite z-score [20]: -0.0396

Cc1cc2c(nc1C)CCCCN2CC(O)CN1CCCc2nc(-c3ccc(Br)cc3)ccc21 (stereo not given)
composite z-score [1]: -0.193 | composite z-score [2]: 0.514 | composite z-score [3]: -0.019 | composite z-score [4]: 0.673 | composite z-score [5]: 0.513 | composite z-score [6]: 0.548 | composite z-score [7]: 1.02 | z-score [8]: 2.29 (inactive) | composite z-score [9]: 0.5 | composite z-score [10]: -0.146 | composite z-score [11]: 0.829 | z-score [12]: -0.178 (inactive) | z-score [13]: -0.616 (inactive) | z-score [14]: -0.051 (inactive) | composite z-score [15]: -0.0639 | z-score [16]: 0.353 (inactive) | composite z-score [17]: -0.0083 | composite z-score [18]: 0.558 | composite z-score [19]: 1.11 | composite z-score [20]: 0.0122

CO[C@@H](C1CCCCC1)[C@@H](C)[C@H](OCc1cccc(Br)c1)[C@@H](C)CO
composite z-score [1]: -0.284 | composite z-score [2]: -0.0003 | composite z-score [3]: -0.0909 | composite z-score [4]: 0.179 | composite z-score [5]: -0.0552 | composite z-score [6]: -0.194 | composite z-score [7]: -0.511 | z-score [8]: 2.57 (inactive) | composite z-score [9]: 0.306 | composite z-score [10]: -0.0173 | composite z-score [11]: 0.0812 | z-score [12]: -0.407 (inactive) | z-score [13]: -16.4 (active) | z-score [14]: -1.11 (inactive) | composite z-score [15]: 0.366 | z-score [16]: 0.114 (inactive) | composite z-score [17]: -0.181 | composite z-score [18]: 0.307 | composite z-score [19]: 0.322 | composite z-score [20]: -0.0549

O=C1[C@H]2CCn3c(=O)n(Cc4cc5c(cc4Cl)OCO5)c(=O)n3[C@H]2[C@H](O)[C@@H]2O[C@H]12
composite z-score [1]: 1.24 | composite z-score [2]: -0.0222 | composite z-score [3]: -0.162 | composite z-score [4]: -0.244 | composite z-score [5]: -0.382 | composite z-score [6]: -0.156 | composite z-score [7]: 0.801 | z-score [8]: -0.162 (inactive) | composite z-score [9]: -0.332 | composite z-score [10]: 0.0156 | composite z-score [11]: -0.0582 | z-score [12]: 0.821 (inactive) | z-score [13]: -0.315 (inactive) | z-score [14]: -0.224 (inactive) | composite z-score [15]: -0.297 | z-score [16]: 0.662 (inactive) | composite z-score [17]: -0.255 | composite z-score [18]: 0.27 | composite z-score [19]: -0.802 | composite z-score [20]: -0.173

COC(=O)[C@H](C)NC(=O)CCC1CC(OC(=O)NCc2ccc3c(c2)OCO3)CC2(CCCC(COC(=O)NCCC(C)C)O2)O1 (stereo not given in full)
composite z-score [1]: -0.312 | composite z-score [2]: 0.255 | composite z-score [3]: -0.0837 | composite z-score [4]: 0.338 | composite z-score [5]: 0.821 | composite z-score [6]: 1.14 | composite z-score [7]: 0.808 | z-score [8]: 1.52 (inactive) | composite z-score [9]: 0.0929 | composite z-score [10]: -0.318 | composite z-score [11]: 1.55 | z-score [12]: -0.916 (inactive) | z-score [13]: -0.031 (inactive) | z-score [14]: -1.24 (inactive) | composite z-score [15]: 2.28 | z-score [16]: 0.861 (inactive) | composite z-score [17]: -0.166 | composite z-score [18]: 0.501 | composite z-score [19]: 0.437 | composite z-score [20]: -0.0858

CCN1C(=O)[C@H]2[C@H]3[C@H](O)[C@H](O)CC(=NOCC(C)C)[C@H]3CC[C@H]2C1=O
composite z-score [1]: -0.801 | composite z-score [2]: 0.328 | composite z-score [3]: -0.0977 | composite z-score [4]: 0.329 | composite z-score [5]: 0.351 | composite z-score [6]: -0.139 | composite z-score [7]: 0.124 | z-score [8]: 0.268 (inactive) | composite z-score [9]: 0.101 | composite z-score [10]: -0.079 | composite z-score [11]: -0.332 | z-score [12]: -0.349 (inactive) | z-score [13]: 0.735 (inactive) | z-score [14]: 0.512 (inactive) | composite z-score [15]: -0.153 | z-score [16]: 0.769 (inactive) | composite z-score [17]: -0.019 | composite z-score [18]: 0.569 | composite z-score [19]: 0.599 | composite z-score [20]: 0.0167
